Among all 330,000 compounds or so, about 1,700 (0.52%) were called active. Many of the other results were omitted from the sample, so actives are more common in it than they were. A number with no mark means an inactive call. Calls come from the whole dose curve; as a rule, active = well fitted inhibition curve with a large enough effect; inconclusive = small, poorly fitted or top-dose-only effect; inactive = no such curve, though single readings can be large or run the other way.
Potency is the fitted concentration of half-maximal effect.

The assay deals with Beta-lactamase (Escherichia coli (strain K12)) (UniProt P00811). Put plainly: qHTS Inhibitors of AmpC Beta-Lactamase (assay without detergent). Note: nearly all actives have a fitted effect of over 20% in size. Conditions: AmpC nitrocefin hydrolysis, absorbance 480 nm, 0.0001% Triton; series mostly up to 57.1 µM; activity change, negative = inhibition: at the top concentration. As for the experimental part: NIH Molecular Libraries Probe Production Network [MLPCN] NIH Chemical Genomics Center [NCGC] Assay Provider: Professor Brian Shoichet, UCSF Assay Overview: This aggregation profiling approach exploits the sensitivity of aggregate formation to detergent. Inhibition of b-lactamase is measured in the presence and absence of 0.01% Triton X-100. This particular assay had the prescence of 0.01% Triton X-100. See Pubchem assay "Promiscuous and Specific Inhibitors of AmpC Beta-Lactamase (assay without detergent)" for related screen. Compounds that inhibit only in the absence of detergent are considered likely promiscuous aggregators. A screen of 1,030 compounds was performed in Brian Shoichet's lab in 96-well format. AmpC activity was measured by following the absorbance at 480 nm. Nitrocefin is a chromogenic substrate: while nitrocefin is yellow (lmax 390 nm), the product of its hydrolysis is red (lmax 486 nm, 17,000 M-1). AmpC beta lactamase was provided by Shoichet Lab, UCSF.
Beta-lactamase (Escherichia coli (strain K12)), sequence (P00811 whole entry, looked up): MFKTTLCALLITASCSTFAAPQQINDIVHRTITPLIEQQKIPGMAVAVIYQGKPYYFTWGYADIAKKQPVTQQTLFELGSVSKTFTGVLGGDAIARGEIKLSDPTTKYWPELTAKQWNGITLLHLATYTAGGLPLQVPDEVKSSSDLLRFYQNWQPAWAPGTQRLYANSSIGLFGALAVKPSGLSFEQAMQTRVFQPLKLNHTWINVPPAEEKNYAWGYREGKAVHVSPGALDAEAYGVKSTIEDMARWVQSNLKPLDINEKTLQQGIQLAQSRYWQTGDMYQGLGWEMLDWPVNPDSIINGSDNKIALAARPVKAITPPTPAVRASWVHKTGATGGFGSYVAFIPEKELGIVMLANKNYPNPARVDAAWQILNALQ
Buffer: 20 mM phosphate buffer, pH 7.0 Triton X-100: No Detergent screen: 0.0001%, Detergent screen: 0.01%. Reagents/Controls: Buffer in columns 3 and 4 as negative control (no enzyme). 5.3 nM AmpC in columns 1, 2, 5-48. Titration of UCSF compound 9 control (from 10 mM, then 1:2) pin-transferred to column 2. Column 1 is neutral (100% activity). Assay Steps: Six uL of reagents were dispensed to 1536-well Greiner black clear bottom plates. Compounds and controls (23 nL) were transferred via Kalypsys PinTool. The plates were incubated for 15 min at room temperature, and then 2 uL of 800 uM solution of nitrocefin was added to start the reaction. The plates were immediately transferred to and read every 20 seconds for 4 min on ViewLux (Perkin-Elmer) High-throughput CCD imager using 480 nm absorbance protocol. During dispense, reagent bottles were kept submerged into 4 deg C water bath. Keywords: NIH Roadmap, MLSCN, MLI, MLSMR, qHTS, NCGC, AmpC Beta-Lactamase, Aggregation
For the compound `Cc1ccc(C(=O)NNC(=O)c2ccc3c(c2)OCCO3)cc1`, the “activity change, negative = inhibition” value is -13.1%.

Consider `O=C(NC1CCCCC1)c1cc(C2CC2)on1`, for which the “activity change, negative = inhibition” value is -16.9%.

For `CCOc1ccc2[nH]c(C(=O)N/N=C/c3cccc(OC)c3OC)cc2c1`, the “activity change, negative = inhibition” value is -27.1%.

With `CCOC(=O)Cn1c2c(c(-c3ccccc3OC)cc1=O)CCCC2`, the “activity change, negative = inhibition” value was -14.6%.

For the compound `CC1(C)C2CC=C(/C=N/NC(=O)C3CC3)C1C2` (centres undefined), the “activity change, negative = inhibition” value is -16.2%.

Regarding `Cc1nn(Cc2ccc(F)cc2)c(C)c1NC(=O)c1noc2c1CCc1ccccc1-2`, the Potency is 11.2 µM (active).

On to `O=C(CCN1C(=O)C2C3CCC(C3)C2C1=O)Nc1ccc(Cl)cc1Cl` (centres undefined), for which the “activity change, negative = inhibition” value was 15.2%.

As for `Cn1c2c(c(=O)n(C)c1=O)CN(Cc1ccco1)CN2`, the “activity change, negative = inhibition” value is -21.2%.

For `O=C(CSc1nc(O)c(Cc2ccccc2)c(=O)[nH]1)Nc1nc2c(s1)CCCC2`, the “activity change, negative = inhibition” value was -39.3%.

`CCCCn1c(N)c(N(CCOC)C(=O)COc2c(C)cccc2C)c(=O)[nH]c1=O`: the “activity change, negative = inhibition” value was -17.2%.

For `COc1ccccc1C1SCCN1C(=O)c1ccc([N+](=O)[O-])cc1` (centres undefined), the “activity change, negative = inhibition” value was -44.7%.

`CC(C)c1nc2sc3c(c2c(=O)n1N)CC(C)(C)OC3`: the “activity change, negative = inhibition” value was -2.5%.

With `S=C(NCCC1=CCCCC1)Nc1ccccc1`, the “activity change, negative = inhibition” value was -29.9%.

As for `CCOC(CNC(=O)C(=O)NCC(c1ccco1)N1CCN(c2ccc(OC)cc2)CC1)OCC` (centres undefined), the “activity change, negative = inhibition” value was 66.9%.

For `Cc1cc(C)c(-c2csc(NC(=O)CCCc3nc4ccccc4c(=O)[nH]3)n2)c(C)c1`, the Potency is 35.5 µM (active).

For the compound `C=CS(=O)c1sc(Cl)c(N2CCOCC2)c1[N+](=O)[O-]` (centres undefined), the “activity change, negative = inhibition” value was -20.3%.

Turning to `CCOP(=O)(OCC)C(Nc1ccc([N+](=O)[O-])cc1)c1ccc(Cl)cc1` (centres undefined), the “activity change, negative = inhibition” value is 83.3%.

As for `COc1ccccc1NC(=O)CSc1nnc(Cc2cccn2C)n1-c1ccc(F)cc1`, the Potency is 1.41 µM (active).

On to `Cc1cccc(C(=O)OCC(=O)Nc2sc3c(c2C#N)CCC3)c1`, for which the “activity change, negative = inhibition” value is -5.45%.

Consider `COc1ccccc1C(=O)COC(=O)COc1ccc(C#N)cc1`, for which the “activity change, negative = inhibition” value is -21.5%.

Take `Cc1csc(=O)n1CC(=O)Nc1ccc(S(C)(=O)=O)cc1`: the “activity change, negative = inhibition” value was -12.7%.

In the case of `CCN(CC)S(=O)(=O)c1ccc(CNC(=O)CN2C(=O)NC3(CCc4ccccc43)C2=O)cc1` (centres undefined), the “activity change, negative = inhibition” value is 1.91%.

With `CC(C)C(=O)N1CC(=O)Nc2ccc(F)cc2C1c1ccc(F)cc1` (centres undefined), the “activity change, negative = inhibition” value was -1.13%.

Turning to `O=C(COC(=O)c1cc(=O)[nH]c2ccccc12)Nc1nc(-c2cccc(Br)c2)cs1`, the Potency is 14.1 µM (active).

On to `O=S(=O)(Nc1cccc(-c2ccc(N3CCOCC3)nn2)c1)c1ccc(Cl)c(Cl)c1`, for which the “activity change, negative = inhibition” value is -15.7%.

With `Cc1ccc(C(C[N+](=O)[O-])c2c(C)cc3ccccn23)cc1` (centres undefined), the Potency was 22.4 µM (active).

For the compound `O=C(Cn1nc(Cc2cccnc2)c2ccccc2c1=O)NCC1CCCO1` (centres undefined), the Potency was 0.501 µM (active).

Take `N#CCC(=O)N/N=C/c1cn(Cc2ccc3ccccc3c2)c2ccccc12`: the “activity change, negative = inhibition” value was -51.5%.

Take `O=C(OCC1O[C@@H](OC(=O)c2cc(O)c(O)c(O)c2)[C@@H](OC(=O)c2cc(O)c(O)c(O)c2)[C@@H](OC(=O)c2cc(O)c(O)c(O)c2)[C@@H]1OC(=O)c1cc(O)c(O)c(O)c1)c1cc(O)c(O)c(O)c1` (some centres undefined): the Potency was 1 µM (active).

For the compound `COC(=O)c1ccc(CSc2nnc(NC(C)C)s2)cc1`, the “activity change, negative = inhibition” value is -22.8%.

With `CCOc1c2ccc(C(=O)NCc3ccc(OC(F)(F)F)cc3)cc2nn1C`, the “activity change, negative = inhibition” value was 46%.

Consider `COc1ccc(CC2c3cc(OC)c(OC)cc3CC[N+]2(C)CCC(=O)OCCCCCOC(=O)CC[N+]2(C)CCc3cc(OC)c(OC)cc3C2Cc2ccc(OC)c(OC)c2)cc1OC` (centres undefined), for which the “activity change, negative = inhibition” value is 145%.

On to `Cc1nc(SCC(=O)N2CCc3ccccc3C2)c2c(C)c(C)sc2n1`, for which the Potency is 0.158 µM (active).

`CCn1c(SCCC(C)C)nnc1-c1c[nH]c2ccccc12`: the “activity change, negative = inhibition” value is -14.4%.

`CC(=O)c1c(C)c[nH]c1C`: the “activity change, negative = inhibition” value was -13.8%.

On to `CNC(=S)N/N=C/c1cn(Cc2ccc(C)cc2)c2ccccc12`, for which the “activity change, negative = inhibition” value was -7.01%.

For `CCOCCn1[nH]c2ccccc2c1=O`, the “activity change, negative = inhibition” value was -13%.

As for `COc1cccc(N(CC(=O)NCc2ccccc2)C(=O)CCC(=O)Nc2nccs2)c1`, the “activity change, negative = inhibition” value was -5.9%.

As to `CN(CCC1CCOCC1)C(=O)CC1C(=O)NCCN1Cc1cccc(F)c1` (centres undefined), the “activity change, negative = inhibition” value was -3.93%.

As for `CC(C)(C)NC(=O)NC(=O)COC(=O)Cc1c(F)cccc1Cl`, the “activity change, negative = inhibition” value is -18%.

Take `Nc1c(N(CCCO)C(=O)C2CCCC2)c(=O)[nH]c(=O)n1Cc1ccccc1`: the “activity change, negative = inhibition” value was -5.31%.

`Cc1c(Cl)cnc(NC(=O)COC(=O)c2ccc(S(=O)(=O)NCc3ccco3)cc2)c1Cl`: the “activity change, negative = inhibition” value is -40.8%.

`O=c1cc(CO)oc(C(Nc2cccc(C(F)(F)F)c2)c2ccccn2)c1O` (centres undefined): the “activity change, negative = inhibition” value is -7.84%.

For the compound `O=C(COC(=O)c1ccc(Oc2ccccc2)cc1)Nc1nnc(-c2ccccc2)o1`, the Potency is 12.6 µM (active).

`Cn1nnnc1SCC(=O)Nc1cccc(S(=O)(=O)N2CCCCC2)c1`: the “activity change, negative = inhibition” value is -28.9%.

Take `Cc1ccc(C(=O)Oc2coc(CSc3nnc(NC(=O)c4cccs4)s3)cc2=O)cc1C`: the Potency is 7.08 µM (active).

`CCCOC(=O)c1[nH]c2c(c1C)C(=O)CC(c1cccs1)C2` (centres undefined): the “activity change, negative = inhibition” value was -27.4%.

For `O=C(O)C1CCCN(S(=O)(=O)c2cccc3cccnc23)C1` (centres undefined), the “activity change, negative = inhibition” value is -14.6%.

Turning to `CC(C)(C)C(=O)N(Cc1ccccc1)c1ccccn1`, the “activity change, negative = inhibition” value is -13.5%.

The values above are taken from PubChem BioAssay AID485341 (National Center for Advancing Translational Sciences (NCATS), 2010).
